PubChem BioAssay
A number with no mark means an inactive call. Calls of active or inactive are those of the source. Unless noted, no stated cut-off is given here; in the data, active means inhibition above about 44%; inactive means the rest.

How the values were obtained:
[1] = StAR promoter reporter inhibitors, counter-screen for LRH-1 inverse agonist project, cell-based, luminescence, high throughput (AID 651611; in the data active means inhibition above about 28%); conditions: StAR promoter luciferase reporter counterscreen, at 3.6 µM, hits give high values
[2] = molecular target: Nuclear receptor subfamily 5 group A member 2 (Homo sapiens) (UniProt O00482); test: NR5A2 activity suppression in reporter cells – cell-based, luminescence, confirmation (AID 651613; in the data active means inhibition above about 42%;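 further: HEK293T cells co-transfected with LRH-1 and StAR promoter luciferase reporter; 0% = vehicle wells and 100% = parental cells lacking receptor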); conditions: cell-based LRH-1 luciferase reporter, inverse agonism; at 3.6 µM; hits give high values
[3] = molecular target: Steroidogenic factor 1 (Homo sapiens) (UniProt Q13285); test: inverse agonism at SF1 nuclear receptor – cell-based, luminescence, high throughput, counter-screen for LRH-1 inverse agonist project (AID 651614); conditions: cell-based SF1 luciferase reporter, at 3.6 µM, hits give high values;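 further: cells cotransfected with StAR promoter reporter and SF1 expression vector; 0% = vehicle on cells with receptor and 100% = vehicle on cells lacking receptor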
[4] = compounds suppressing VP16-driven luciferase signal – cell-based, luminescence, high throughput, counter-screen for LRH-1 inverse agonist project (AID 651615; in the data active means inhibition above about 33%); conditions: Gal4-VP16 luciferase reporter cells, at 3.6 µM, hits give high values

Chain of Nuclear receptor subfamily 5 group A member 2 (Homo sapiens) (O00482 whole entry, looked up): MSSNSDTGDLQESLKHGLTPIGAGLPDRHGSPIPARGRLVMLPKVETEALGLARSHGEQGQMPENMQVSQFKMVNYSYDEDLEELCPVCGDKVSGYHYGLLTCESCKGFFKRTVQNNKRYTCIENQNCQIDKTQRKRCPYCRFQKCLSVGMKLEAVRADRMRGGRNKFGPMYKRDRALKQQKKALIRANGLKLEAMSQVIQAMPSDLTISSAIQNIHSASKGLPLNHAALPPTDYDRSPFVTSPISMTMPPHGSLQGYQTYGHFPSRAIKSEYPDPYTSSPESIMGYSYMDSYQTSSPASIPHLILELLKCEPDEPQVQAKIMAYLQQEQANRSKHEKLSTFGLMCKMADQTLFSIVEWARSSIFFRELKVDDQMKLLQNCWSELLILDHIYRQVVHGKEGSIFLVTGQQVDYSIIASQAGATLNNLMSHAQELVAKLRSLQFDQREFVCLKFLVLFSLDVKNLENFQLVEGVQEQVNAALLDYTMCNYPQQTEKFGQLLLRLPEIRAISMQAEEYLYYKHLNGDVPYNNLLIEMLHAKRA
Chain of Steroidogenic factor 1 (Homo sapiens) (Q13285 whole entry, looked up, the tested form may be a part): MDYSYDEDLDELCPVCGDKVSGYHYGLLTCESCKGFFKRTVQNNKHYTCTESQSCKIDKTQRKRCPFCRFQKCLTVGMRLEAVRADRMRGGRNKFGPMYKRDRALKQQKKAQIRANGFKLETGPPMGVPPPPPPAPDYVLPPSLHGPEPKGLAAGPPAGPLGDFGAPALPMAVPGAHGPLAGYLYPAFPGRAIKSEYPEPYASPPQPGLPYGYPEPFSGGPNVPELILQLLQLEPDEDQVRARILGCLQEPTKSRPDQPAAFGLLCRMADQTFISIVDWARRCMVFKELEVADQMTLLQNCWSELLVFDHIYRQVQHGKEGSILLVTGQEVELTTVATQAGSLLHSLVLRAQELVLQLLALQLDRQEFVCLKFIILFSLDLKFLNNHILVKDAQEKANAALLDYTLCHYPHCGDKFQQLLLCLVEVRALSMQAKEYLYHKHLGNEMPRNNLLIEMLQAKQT

Compound	inhibition [1]	inhibition [2]	inhibition [3]	inhibition [4]
COC(=O)c1ccc(CNC(=O)COC(=O)c2cc(Cl)nc(Cl)c2)cc1	11.2%	52.4% (active)	37.1%	11.2%
Cc1cc2oc(=O)cc(-c3ccccc3)c2c(C)c1-c1ccc(N(C)C)cc1	0.45%	52% (active)	51.3% (active)	12.6%
COc1cc2c(cc1OC)CN(C(=O)CN1C(=O)NC3(CCC(C)CC3)C1=O)CC2 (stereo not drawn)	11.1%	46% (active)	46.4% (active)	7.61%
CC(=O)Nc1ccc(NC(=O)COC(=O)c2c(C)nn(-c3ccccc3)c2C)cc1	10.2%	51.6% (active)	50.9% (active)	-22.5%
CC(=O)Nc1cc(-c2ccc(S(C)(=O)=O)cc2)cn2c(-c3ccc(F)c(Cl)c3)cnc12	12.9%	61.1% (active)	51.7% (active)	3.98%
COc1ccc(OC)c(CCNC(=O)C(C)n2nc(C)c3c(C)n(-c4ccc(C)cc4)nc3c2=O)c1 (stereo not drawn)	15.2%	64% (active)	55.6% (active)	51.2% (active)
O=C(CN1C(=O)NC2(CCCC2)C1=O)NCCc1ccc(F)cc1	15.3%	44.2% (active)	40.8%	5.08%
O=C(Cn1cnc2c(nnn2-c2ccccc2)c1=O)NCC1CCCO1 (stereo not drawn)	-2.93%	16.6%	-2.18%	7.48%
O=C(Nc1ccc2[nH]c(=O)[nH]c2c1)c1ccc([N+](=O)[O-])o1	7.96%	65.1% (active)	65.8% (active)	-11.8%
Cc1nc2ccccc2n1Cc1ccc(Cl)cc1	8.73%	56.1% (active)	54.1% (active)	47% (active)
COC(=O)CNC(=O)c1nn(-c2cccc(OC)c2)c(=O)c2ccccc12	25%	35.9%	37.3%	-0.96%
C=CC[n+]1c(-c2ccc(Cl)cc2Cl)csc1Nc1c(C)n(C)n(-c2ccccc2)c1=O	10.3%	58.7% (active)	61% (active)	27.5%
CC(=O)NC12CC3CC(C1)CC(C(=O)Nc1nc4ccc(S(C)(=O)=O)cc4s1)(C3)C2	11.2%	50.8% (active)	45.2% (active)	-1.09%
Cc1ccc(SCc2ccc(C(=O)NCc3ccncc3)cc2)cc1	-0.78%	55.9% (active)	53.1% (active)	-0.6%
CSc1ccc(CNc2cccc3ccccc23)cc1	3.79%	35.3%	24.7%	-39.8%
ClCc1ncc(-c2ccc(Cl)cc2)o1	15.7%	70% (active)	62.7% (active)	-28.8%
COc1ccc(C[C@@H]2OC3(C=CC(=O)C=C3)O[C@H]2Cc2ccc(OC)cc2)cc1	37.5% (active)	68.4% (active)	66% (active)	70.6% (active)
COc1ccc(OC)c(-n2c(-c3ccc(S(C)(=O)=O)cc3)cc(C=O)c2C)c1	25%	48.2% (active)	55.3% (active)	-41.9%
O=C(Nc1cccc([N+](=O)[O-])c1)c1ccc([N+](=O)[O-])o1	24%	64.7% (active)	70.5% (active)	-20.3%
CCCOc1ccc(NC(=O)CC2C(=O)N(C)C(=S)N2Cc2ccc3c(c2)OCO3)cc1 (stereo not drawn)	6.7%	57.6% (active)	53.2% (active)	5.2%
O=C(Nc1ccc(N2CCN(C(=O)c3ccc(Cl)cc3)CC2)cc1)c1ccc([N+](=O)[O-])o1	24.9%	51.9% (active)	66.2% (active)	1.04%
S=C(NCc1ccc(Cl)cc1)Nc1ccncc1	24.2%	80.9% (active)	72.8% (active)	35.1% (active)
CC(=O)N1CCc2c(sc(NC(=O)CCS(=O)(=O)c3ccccc3)c2C#N)C1	-5.27%	60.1% (active)	55.1% (active)	-11%
OCCCNc1ncnc2oc(-c3ccccc3)c(-c3ccccc3)c12	9.63%	35.1%	27.6%	13.3%
Clc1ccc(COc2cccc(CNCc3ccncc3)c2)cc1	2.94%	62.4% (active)	57.7% (active)	26%
CC1(C)CC(=O)C=C(c2ccc3ncccc3c2)C1	13.7%	52.2% (active)	52.9% (active)	14.3%

Compound	inhibition [1]	inhibition [2]	inhibition [3]	inhibition [4]
O=C(Nc1ccc(Cl)cn1)c1ccc([N+](=O)[O-])o1	-0.66%	51.5% (active)	55% (active)	-20.8%
CC(NC(=O)c1ccco1)C(c1cccs1)N1CCN(c2ccccc2F)CC1 (stereo not drawn)	3.57%	49.3% (active)	42.6%	13%
CCN(CC)S(=O)(=O)c1ccc(NC(=O)c2ccc(CN3CCOCC3)cc2)cc1	23.9%	57.5% (active)	57.4% (active)	54.4% (active)
CC(=O)Oc1ccc(-c2ccc(C(=O)Nc3cccc(S(=O)(=O)N4CCOCC4)c3)cc2)cc1	25.5%	35.1%	52.1% (active)	59.4% (active)
COc1ccc(N2CCN(C(=O)c3ccc(CNS(=O)(=O)c4cccc(OC)c4)cc3)CC2)cc1	9.25%	27.8%	29.5%	6.88%
Cc1cc(C)n(-c2nc(Nc3ccccc3C(F)(F)F)nc(-n3nc(C)cc3C)n2)n1	20.8%	21.6%	24.5%	-0.49%
Cn1c(=O)oc2cc(NC(=O)CCl)ccc21	51.8% (active)	61.6% (active)	71.3% (active)	-65.2%
O=C(CCl)Nc1cccc(Oc2cnccn2)c1	37.1% (active)	69% (active)	64.9% (active)	-26.5%
COc1ccc(NC(=O)CSc2nnc3ccc(-c4cccnc4)nn23)cc1OC	7.32%	42.1% (active)	41.9%	-8.78%
COc1cc(-c2cc(-c3ccc(O)cc3)nc(N)c2C#N)ccc1O	36.1% (active)	68.3% (active)	53.9% (active)	-133%
COc1ccc(S(=O)(=O)Nc2ccc3c(c2)n(C)c(=O)n3C)cc1F	19.6%	46.2% (active)	52.1% (active)	7.89%
COc1ccc(OCCNC(=O)C2(C)CCN2Cc2ccc(SC)cc2)cc1 (stereo not drawn)	1.32%	46% (active)	45.9% (active)	2.76%
CN(C)c1ccc(C=c2c3ccccc3n3c2c2ccccc2[n+]3C)cc1	54.9% (active)	107% (active)	90.7% (active)	91.7% (active)
CCCCNc1cc(C)nc(NCc2ccccc2)n1	35.5% (active)	57.6% (active)	68.8% (active)	50.8% (active)
O=C(Cn1ccc(=O)[nH]c1=O)c1ccc([N+](=O)[O-])o1	13.1%	14.3%	14.9%	-16.8%
CCn1c2ccccc2c2cc(/C=N/n3c(-c4cc(C)[nH]n4)n[nH]c3=S)ccc21	11.8%	4.98%	31.7%	7.75%
C=CC[n+]1c(/C=C2\C=Cc3cc(C)ccc3N2CC)ccc2ccccc21	80.6% (active)	110% (active)	95.5% (active)	95.8% (active)
COc1ccc(CNC(=O)c2cccc3c(-c4cnn(C)c4)coc23)cc1OC	12.8%	46.2% (active)	46% (active)	36.4% (active)
COc1ccccc1-n1c(SCC(=O)Nc2ccc(Cl)cc2)nc(O)c(Cc2ccccc2)c1=O	16.2%	55.1% (active)	56% (active)	0.94%
CCC(=O)N1CCN(c2cc(NCC3CCCO3)c(F)cc2[N+](=O)[O-])CC1 (stereo not drawn)	9.58%	43.8% (active)	50.7% (active)	0.55%
COc1cc(-c2cnc3c(NC=O)cc(-c4ccccc4Cl)cn23)cc(OC)c1OC	64.9% (active)	45.6% (active)	62.6% (active)	-21.3%
Cc1cc(C(=O)CSc2nnnn2-c2ccccc2)c(C)n1-c1ccc2c(c1)OCO2	0.11%	42.3% (active)	28.5%	27.6%
CC(C)NC(=O)N1Cc2cc(C(=O)NC3CCCCC3)nc(-c3cccc(-c4cccnc4)c3)c2[C@@H]1CCO	27.6%	62.6% (active)	62.5% (active)	-0.48%
N#CCc1ccc(OCCCN2CCC(C(O)(c3ccccc3)c3ccccc3)CC2)cc1	8.39%	40.8%	27.8%	12.4%
CCCc1nc(SCC(=O)c2ccc(F)cc2)c2ccccc2n1	5.26%	46.9% (active)	55.7% (active)	-0.25%
O=C(CSc1ncccc1-c1nc2ccccc2[nH]1)Nc1ccc2c(c1)OCCO2	-8.79%	-2.1%	5.63%	-15.5%
